This note sets out measurements from PubChem BioAssay (NCI).

Molecules are shown by their SMILES. “And” between values parts separate entries of the source, which are not always exact repeats. Identical values can stand only once. About 83,000 compounds went through this panel and 20% of them were active in at least one assay; those are over-represented in the sample as a whole.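 Single-concentration screen, 48 h exposure, 96-well plates. Endpoint: percent growth. Below 10 = active.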 A number with no mark means an inactive call. The source made the active and inactive calls.

In the first assay the test system is HOP-92 NSCLC. Description: NCI-60 one-dose screen, 48 h (100 = growth as untreated, 0 = no growth, -100 = all killed). As to conditions: 10 µM unless noted.
In the case of `CCN1CCN(CC(=O)Nc2nc3ccc(NCc4ccc(C)cc4)cc3s2)CC1`, the growth was 39%.

Take `Clc1cccc(Nc2ncnc3ccc(-c4cncc(-n5cnnn5)c4)cc23)c1`: the growth is 21.7%.

Take `CCc1c2c(nc3ccc(OCc4ccc(B5OC(C)(C)C(C)(C)O5)cc4)cc13)-c1cc3c(c(=O)n1C2)COC(=O)[C@]3(O)CC`: the growth is -9.71% (active).

For `COc1ccc(/C=N\Nc2nc(SCC(C)C)nc(-c3ccc(OC)cc3)c2C#N)cc1`, the growth was 15.1%.

In the case of `COc1cc2nc3cc([N+](=O)[O-])ccc3c(NCCNCC(C)(C)O)c2cc1OC`, the growth is -45.6% (active).

As to `COc1ccc(C(=O)c2ccc(OC)c(OC)c2OC)cc1`, the growth is 59.6% and 41.5%.

In the case of `N=C1/C(=C2\NC3C=CC=CC3S2)C(c2ccc(Cl)cc2)C2C(=O)N(c3ccccc3)C(=S)N12` (stereo unspecified), the growth is 102%.

For the compound `CC1=CC(C)(C)NC(=S)N1c1ccc(Cl)cc1`, the growth is 114%.

Take `Cc1nn(-c2nc(-c3cc4ccccc4oc3=O)cs2)c(C)c1N=Nc1ccccc1`: the growth was 79.9%.

For `Cc1nc(Nc2ncc(C(=O)Nc3c(C)cccc3Cl)s2)cc(N2CCN(CCO)CC2)n1`, the growth is -21.5% (active) and -11.5% (active).

Take `COc1ccc(-c2ccc(-c3ccc(C(=N)N)cn3)s2)cc1Cl`: the growth is -76.8% (active).

Take `CNC(=O)c1cc(Oc2ccc3nc(NC(=O)Nc4ccc(C(F)(F)F)cc4)sc3c2)ccn1`: the growth was 74.4%.

For `COc1ccc(CCNC(=O)COc2cc3c(Nc4ccc(F)c(Cl)c4)ncnc3cc2OC)cc1OC`, the growth is 87.9%.

Regarding `Cc1ccc(S(=O)(=O)Nc2cc(Sc3ccccc3)c(O)c3ccccc23)cc1`, the growth is 18.2%.

Turning to `Nc1nc(Nc2cccnc2)sc1C(=O)c1ccccc1F`, the growth was 51.8%.

With `O=C(Cn1cc(CN2CCN(c3ccnc4cc(Cl)ccc34)CC2)nn1)Nc1cccc([N+](=O)[O-])c1`, the growth is 71.4%.

`CCOc1nc(-c2ccccc2)cc2c(O)c(C(=O)N/N=C/c3ccc(N(C)C)cc3)[nH]c(=O)c12`: the growth is 99.9%.

For the next assay, the system named is NCI-H522 lung. The assay is described as above. As to conditions: 10 µM unless noted.
Take `C=C[C@]1(C)C=C2CC[C@@H]3C(C)(C)C(=O)CC[C@@]3(C)[C@@H]2CC1`: the growth is 94.6%.

For `CN(C)CC1(C)Cc2ccsc2C1O` (stereo unspecified), the growth is 94.5% and 94.3%.

In the case of `CCN(CC)/C([O-])=c1\cccc\c1=C1\N=C(c2ccccc2)N=C1[n+]1ccc(-c2ccccc2)cc1`, the growth is 21%.

On to `Cc1oc2c(Cc3ccc(NC(=O)c4ccc(Cl)cc4)cc3)ncnc2c1C(=O)NO`, for which the growth is 70.7%.

With `COc1cc(CNC(=O)CCCC/C=C/C(C)C)ccc1O`, the growth was 83.1% and 75.5%.

For the compound `CC1=C2[C@@H](CC1)[C@]1(C)O[C@@](C(C)C)(C[C@H]1OC(=O)CO)[C@H]2OC(=O)C1CC1c1ccccc1` (stereo partly specified), the growth is 73.9%.

`O=C1OCC2=C1C(c1cccc(C(F)(F)F)c1)c1cc3c(cc1N2CCO)CCC3` (stereo unspecified): the growth was -18.4% (active).

For the compound `COc1ccc(/C=N/C2=C(C#N)C(c3ccccc3)c3c(ccc4ccccc34)O2)cc1` (stereo unspecified), the growth is 2.3% (active).

Regarding `O=C(CCl)N(O)c1ccc(/C=C/c2ccccc2)cc1`, the growth was 61.5% and 30.4%.

For the compound `N#C/C(=C\c1ccc(Br)cc1)n1nnc2c(F)cccc21`, the growth is -52.1% (active).

Consider `O=C(/C=C/c1ccccc1)c1cccs1`, for which the growth was 73.6% and 94.2%.

On to `COc1ccc(Nc2nn3c(SCC(=O)c4ccc(C)cc4)nnc3s2)cc1`, for which the growth is 80.6%.

Take `CN(Cc1ccccc1)c1nc(Cl)c(C2CC(c3ccc4c(c3)OCO4)=NN2c2cc(Cl)cc(Cl)c2)s1` (stereo unspecified): the growth is 94.2%.

Take `Cc1nnc(NS(=O)(=O)c2ccc(N=Nc3ccc(N)nc3N)cc2)s1`: the growth is 96.7%.

Regarding `CC[C@H](C)[C@H](NC(=O)[C@H](CCCCN)NC(=O)[C@H](CCCCN)NC(=O)[C@@H](NC(=O)[C@@H](NC(=O)[C@@H](N)Cc1cnc[nH]1)[C@@H](C)CC)[C@@H](C)CC)C(=O)N[C@@H](CCCNC(=N)N)C(=O)N[C@H](C(=O)N[C@@H](Cc1c[nH]c2ccccc12)C(=O)N[C@@H](Cc1ccc(O)cc1)C(=O)N[C@@H](CCCNC(=N)N)C(=O)N[C@@H](CCCCN)C(=O)N[C@@H](C)C(=O)N[C@@H](Cc1c[nH]c2ccccc12)C(=O)N[C@@H](Cc1cnc[nH]1)C(=O)N[C@H](C(=O)N[C@@H](CC(C)C)C(=O)NCC(=O)N[C@@H](CCCCN)C(=O)N[C@H](C(N)=O)C(C)C)C(C)C)[C@@H](C)O`, the growth was 45.9%.

As for `O=S(=O)(Nc1cc(Sc2cccc3cccnc23)c(O)c2ccccc12)c1ccc(F)cc1`, the growth is -48.7% (active).

With `COc1ccc2c(c1)CCNC21C(=O)Nc2c(Br)cc(Br)cc21` (stereo unspecified), the growth was 91.6%.

In the case of `CCCn1nc(C(=O)N2CCCCC2)c2c1CCC(N1CCC(c3ccncc3)CC1)C2` (stereo unspecified), the growth was 90.5%.

Take `C=C1C(=O)O[C@@H]2[C@H]3[C@H](COC(C)=O)[C@@H](OC(C)=O)C[C@H]3C(=C)[C@@H](O)C[C@@H]12`: the growth is 73%.

For `CC(=O)N1N=C(c2ccc(F)cc2)CC1c1sc(N(C)Cc2ccccc2)nc1Cl` (stereo unspecified), the growth is 81.6%.

For `O=C(/C=C/c1ccc([N+](=O)[O-])cc1)c1ccccc1`, the growth was 70.4%.

For the compound `COc1ccc(C(CC(=O)c2ccc3c(c2)OCO3)C(=O)O)cc1OC` (stereo unspecified), the growth is 88.6% and 78.1%.

On to `CCN1CCN(CC(=O)Nc2nc3ccc(NCc4ccc(C)cc4)cc3s2)CC1`, for which the growth is 93.7%.

Turning to `Clc1cccc(Nc2ncnc3ccc(-c4cncc(-n5cnnn5)c4)cc23)c1`, the growth is 49.2%.

Take `CCc1c2c(nc3ccc(OCc4ccc(B5OC(C)(C)C(C)(C)O5)cc4)cc13)-c1cc3c(c(=O)n1C2)COC(=O)[C@]3(O)CC`: the growth is 3.47% (active).

With `COc1ccc(/C=N\Nc2nc(SCC(C)C)nc(-c3ccc(OC)cc3)c2C#N)cc1`, the growth is 54%.

On to `COc1cc2nc3cc([N+](=O)[O-])ccc3c(NCCNCC(C)(C)O)c2cc1OC`, for which the growth was -40.3% (active).

In the case of `COc1ccc(C(=O)c2ccc(OC)c(OC)c2OC)cc1`, the growth was 11.2% and 12.1%.

On to `N=C1/C(=C2\NC3C=CC=CC3S2)C(c2ccc(Cl)cc2)C2C(=O)N(c3ccccc3)C(=S)N12` (stereo unspecified), for which the growth is 101%.

As for `CC1=CC(C)(C)NC(=S)N1c1ccc(Cl)cc1`, the growth was 93.7% and 92.4%.

With `Cc1nn(-c2nc(-c3cc4ccccc4oc3=O)cs2)c(C)c1N=Nc1ccccc1`, the growth was 97.8%.

Consider `Cc1nc(Nc2ncc(C(=O)Nc3c(C)cccc3Cl)s2)cc(N2CCN(CCO)CC2)n1`, for which the growth is -1.57% (active).

Consider `COc1ccc(-c2ccc(-c3ccc(C(=N)N)cn3)s2)cc1Cl`, for which the growth was -44.2% (active).

In the case of `CNC(=O)c1cc(Oc2ccc3nc(NC(=O)Nc4ccc(C(F)(F)F)cc4)sc3c2)ccn1`, the growth was 42.4%.

Turning to `COc1ccc(CCNC(=O)COc2cc3c(Nc4ccc(F)c(Cl)c4)ncnc3cc2OC)cc1OC`, the growth is 70.2%.

For `Cc1ccc(S(=O)(=O)Nc2cc(Sc3ccccc3)c(O)c3ccccc23)cc1`, the growth is 81%.

In the case of `Nc1nc(Nc2cccnc2)sc1C(=O)c1ccccc1F`, the growth is 71.4%.

For `O=C(Cn1cc(CN2CCN(c3ccnc4cc(Cl)ccc34)CC2)nn1)Nc1cccc([N+](=O)[O-])c1`, the growth was 71.7%.

For the compound `CCOc1nc(-c2ccccc2)cc2c(O)c(C(=O)N/N=C/c3ccc(N(C)C)cc3)[nH]c(=O)c12`, the growth is 80.4%.
